High-throughput results (PubChem BioAssay)
DT40 TDP1 no CPT: qHTS for Inhibitors of human tyrosyl-DNA phosphodiesterase 1 (TDP1): qHTS in cells in absence of CPT; DT40 Tdp1-/- hTDP1 cells, no CPT, ATP luminescence, 48 h; Potency, µM (doses to about 46.2 µM), most hits filed as inhibitors; 420,000 compounds, 15% hits; further: nearly all actives have a fitted effect of over 55% in size
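Readout: luminescence from CellTiter-Glo after 30 min in the dark at RT. Cells: DT40 Tdp1-/- with stable hTDP1, 400/well. Exposure: compounds alone, ≥48 hr, 37 °C.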
TDP1 block: qHTS Assay for Inhibitors of Tyrosyl-DNA Phosphodiesterase (TDP1) | 350,000 compounds, 0.28% hits | recombinant TDP1, AlphaScreen DNA substrate cleavage | Potency, µM (titrated, usually from 130 µM), usual class: inhibitors | Tyrosyl-DNA phosphodiesterase 1 (Homo sapiens), Q9NUW8; further: nearly all actives have a fitted effect of over 40% in size
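Recombinant E. coli-expressed Tdp1 (1 nM) preincubated with compound 15 min at RT, then 5'-biotin/3'-phosphotyrosine-FITC DNA substrate (15 nM) added for 5 min. AlphaScreen beads (10 ug/ml) added, 10 min RT; tyrosine-FITC cleavage read as signal loss.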
PLK1 PBD inh: qHTS for Inhibitors of PLK1-PDB (polo-like kinase 1 - polo-box domain): Primary Screen | AID 720504, 2013 | Plk1 PBD binding of FITC phosphopeptide, fluorescence polarization | Potency, µM, hits mostly inhibitors | Serine/threonine-protein kinase PLK1 (Homo sapiens), P53350 | 360,000 compounds, 2.8% hits; further: series mostly up to about 57 µM; nearly all actives have a fitted effect of over 65% in size
VDR inh: Inhibitors of the vitamin D receptor (VDR): qHTS. 400,000 compounds, 0.93% hits. Potency, µM, most hits filed as inhibitors. VDR-SRC2-3 peptide fluorescence polarization, 2 h. Vitamin D3 receptor (Homo sapiens), P11473
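Fluorescence polarization assay measuring small-molecule disruption of VDR binding to the coregulator peptide SRC2-3. Compounds were pin-transferred (23 nl) into the reagent mix and incubated 2 h at room temperature before reading.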
DT40 TDP1 CPT: qHTS for Inhibitors of human tyrosyl-DNA phosphodiesterase 1 (TDP1): qHTS in cells in presence of CPT; chicken DT40 Tdp1-/-;hTDP1 cells + 20 nM CPT, ATP luminescence, 48 h; Potency, µM (titrated, usually from 46.2 µM), usual class: inhibitors; 420,000 compounds, 12% hits; further: nearly all actives have a fitted effect of over 55% in size
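Cell growth measured by CellTiter-Glo luminescence after a minimum 48 h, 37 C compound exposure with 20 nM CPT in Tdp1-knockout DT40 cells stably expressing hTDP1, seeded 400/well; qHTS titration format.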
KAT2A inh: qHTS Assay for Inhibitors of GCN5L2; Histone acetyltransferase KAT2A (Homo sapiens), Q92830; GCN5L2 HAT assay, ThioGlo1 CoA-SH fluorescence; Potency, µM (top dose mostly 58.9 µM), usual class: inhibitors; 390,000 compounds, 0.21% hits; AID 504327, 2011
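qHTS, 1536-well. 20nM enzyme, pH 7.5 HEPES/EDTA/Tween-20 buffer; 15 min compound preinc., RT. Start: 75uM H3(1-25), 70uM AcCoA, 50uM ThioGlo1. Read Ex340/Em540 at t=0 (autofluorescence flag) and t=20 min.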
Hits are given with their value; i = inactive; ? = inconclusive; nt = no result shown; [ ] = dose if it differs, or a comment. Sampled rows, rich in hits. Any-hit rate of the full collection: about 18%. The call rests on the fitted dose curve; in most records, active means well fitted curve in the direction sought with a large enough effect; inconclusive means small, poorly fitted or top-dose-only effect, or another doubt; inactive means no such curve, though single readings can be large; an effect the other way counts as inactive or inconclusive.

SMILES	DT40 TDP1 no CPT	TDP1 block	PLK1 PBD inh	VDR inh	DT40 TDP1 CPT	KAT2A inh
Cc1cccc(NC(=O)C(=O)NCCc2sc(-c3ccccc3)nc2C)c1C	nt	i	nt	i	nt	i
Cc1ccccc1/C=C1\SC(=S)N(/N=C/c2cc([N+](=O)[O-])ccc2O)C1=O	?	i	?	i	?	?
COc1ccccc1OCCOc1ccc(/C=C2/C(=N)N3OC(C)=CC3=NC2=O)cc1OC	?	i	i	i	?	i
O=[N+]([O-])c1ccc(NN=Cc2ccc(O)cc2)nc1	i	nt	i	i	i	nt
COc1cc2cc3c4c(cc(OC)c(OC)c4c2cc1OC)CCN3C	12µM	i	nt	nt	11µM	nt
Cc1ccc(C(=O)N(CC(=O)Nc2sc(C)c(C)c2C(N)=O)C2CCCC2)cc1	18µM	i	i	i	21µM	i
C(=C\c1ccccc1)/CSc1nnc(-c2ccccn2)n1Cc1ccco1	2.9µM	i	i	i	2.6µM	i
CCOC(=O)c1c(C)[nH]c(C)c1C(=O)COC(=O)c1ccc(Cl)c(S(=O)(=O)NCc2ccccc2)c1	23µM	i	?	i	21µM	i
COCCNc1nc(Nc2ccc(C(=O)OC)cc2)c2sccc2n1	16µM	nt	i	nt	12µM	nt
Oc1ccc(Br)cc1/C=N/NC(=S)NCCc1ccccc1	16µM	i	i	i	?	i
CCN(CC)c1cc(C)c2cc(NC(=O)c3ccccc3F)ccc2n1	29.1µM	nt	i	i	20.6µM	i
CCOC(=O)Nc1ccc2c(c1)C(=NNC(=S)NC)c1ccccc1-2	3.26µM	nt	i	nt	4.61µM	nt
C#CCn1c(=NC(=O)c2ccc(Br)s2)sc2cccc(OC)c21	21µM	i	i	i	?	i
O=[N+]([O-])c1cc(S(=O)(=O)C(F)(F)F)ccc1N1CCN(c2ccccc2)CC1	16µM	i	i	i	?	i
CC(C)CN(CC(C)C)C(=O)CCCC(=O)N(CC(C)C)CC(C)C	16µM	i	i	i	?	i
O=C(Nc1ccnn1C1CCN(Cc2cccc(F)c2F)CC1)C1CCCC1	i	i	i	i	i	i
CC1=C(C(=O)O)N2C(=O)[C@@H](NC(=O)[C@@H](N)c3ccccc3)[C@@H]2SC1	nt	i	nt	i	nt	i
CCOC(=O)C1CCCN1C(=O)c1ccc(OC)c(Br)c1 (centres undefined)	i	i	i	i	i	i
CN(Cc1ccc(F)cc1)S(=O)(=O)c1nnc(NC(=O)c2ccc(F)cc2)s1	15µM	i	nt	i	?	i
Cc1cccc2cc(/C=N/NC(=O)[C@H]3C[C@@H]3c3ccccc3)c(Cl)nc12	i	nt	i	i	i	i
COCCCNC(=O)C1CCCN(c2nn3cc(-c4ccc(C)cc4)nc3s2)C1 (centres undefined)	?	i	nt	i	?	i
COc1ccc(/C=C/c2onc(C)c2S(=O)(=O)N2CCC(C(=O)N3CCCCCC3)CC2)cc1	?	i	i	i	?	i
CCOc1ccc(NS(=O)(=O)c2c(C)nc3sc(C)c(C)n3c2=O)cc1	?	i	nt	i	18µM	i
Cc1cc(Oc2ccccc2)nc(C#N)n1	i	nt	nt	nt	i	nt
CN(C)c1ccc(/C=C/C#N)cc1	i	i	i	i	i	i
SMILES	DT40 TDP1 no CPT	TDP1 block	PLK1 PBD inh	VDR inh	DT40 TDP1 CPT	KAT2A inh
CCCCN(C=O)c1c(CC)nc2ccc(C(=O)NCCCN3CCCC3=O)cn12	i	nt	i	nt	i	nt
Cc1ccc(-c2csc(NS(=O)(=O)c3cccc(F)c3)n2)o1	i	i	23.8µM	?	i	?
Cc1ccc(Nc2nnns2)cc1C	i	i	27µM	45µM	i	i
O=C(CS(=O)CC(=O)Nc1cccnc1)Nc1ccc(F)cc1 (centres undefined)	i	i	i	i	i	i
COc1ccc(N(CC(=O)N2CCc3ccccc32)S(=O)(=O)c2c(C)nn(C)c2C)cc1	?	i	i	i	?	i
O=C(COc1ccc(C(=O)NCC2CCCO2)cc1)Nc1cccc(C(F)(F)F)c1 (centres undefined)	?	nt	i	i	?	i
Cc1ccc2c(c1)c1c3n2CCCNC3CCC1 (centres undefined)	?	i	i	i	?	i
Cc1ccc(C)c(OCCCC(=O)NC2CCCCC2)c1	?	nt	i	i	?	i
CC1(C)CC(=O)C(C(c2cc([N+](=O)[O-])ccc2Cl)C2C(=O)CC(C)(C)CC2=O)C(=O)C1	5.8µM	nt	i	i	?	nt
CN(c1ccccc1)S(=O)(=O)c1cccc(NC(=O)c2cncc(Br)c2)c1	?	i	i	i	?	i
O=c1cnn(Cc2ccc(Cl)c(Cl)c2)c2ccccc12	14.6µM	i	i	i	20.6µM	i
Cc1ccc(-n2c(=O)c3c(c4cc(C)ccc4n3C)n(CC(=O)Nc3c(C)cccc3C)c2=O)cc1	i	i	nt	i	i	i
O=P(C(=S)Nc1ccccc1Cl)(c1ccccc1)c1ccccc1	14.6µM	nt	i	nt	9.2µM	nt
O=C(N/N=C/c1ccc(-c2cccc([N+](=O)[O-])c2)o1)c1ccc([N+](=O)[O-])cc1	16µM	i	i	i	?	i
Cc1ccccc1NC(=O)c1c(C)oc2ccc(O)c(CN3CCC(C)CC3)c12	23µM	i	nt	i	16µM	i
Cc1ccc(NC(=O)/C=C\C(=O)N(c2ccc(C(C)C)cc2)C(C(=O)NCc2ccco2)c2ccc(F)cc2)cc1 (centres undefined)	18µM	i	nt	i	15µM	i
O=C(Cc1cccc2ccccc12)NCC(=O)N1CCN(CC(=O)Nc2ccc(F)cc2)CC1	18.4µM	nt	i	nt	?	nt
CC(C)c1ccc(Nc2c(-c3ccccn3)nc3ccccn23)cc1	2.06µM	i	nt	i	9.2µM	i
